Test systems include NCI-H23 lung; NCI-H226 lung; HOP-62 NSCLC; NCI-H460 lung; HOP-92 NSCLC; NCI-H522 lung; A549/ATCC NSCLC; 786-0 renal; COLO 205 colon.
Assay in all cases: NCI-60 one-dose screen, 48 h (100 = growth as untreated, 0 = no growth, -100 = all killed)
Holding throughout (conditions): 10 µM

About 83,000 compounds went through this panel and 20% of them were active in at least one assay; those are over-represented in the sample as a whole.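 Method: cells in 96-well plates; compound added at one concentration; 48 h incubation; percent growth measured; values under 10 scored active.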 Values without a mark were called inactive. The source made the active and inactive calls.

Turning to `CCC(CC)n1c(C)cc(=O)n1C(CC)CC`, the growth is 101% in the assay on NCI-H23 lung; 99.1% in the assay on NCI-H226 lung; 96.1% in the assay with HOP-62 NSCLC; 103% with NCI-H460 lung; 99.9% in the assay on HOP-92 NSCLC; 106% in the assay with NCI-H522 lung. For the same compound, the growth was 101% in the assay with A549/ATCC NSCLC, 105% in the assay on 786-0 renal and 115% with COLO 205 colon.

As for `CC(C)CCN(CCC(C)C)CC(=O)Nc1ccc(S(=O)(=O)c2ccc(NC(=O)CN(CCC(C)C)CCC(C)C)cc2)cc1`, the growth with NCI-H23 lung is 46.3%; in the assay with NCI-H226 lung, 76.7%; in the assay on HOP-62 NSCLC, 67.5%; with NCI-H460 lung, 48.2%; in the assay on HOP-92 NSCLC, 75%; in the assay on NCI-H522 lung, -64.6% (active). The growth is 53.7% in the assay on A549/ATCC NSCLC, 18% in the assay on 786-0 renal and 29.6% with COLO 205 colon.

`CC[N+](CC)=c1ccc2nc3c(cc(NCc4ccccc4)c4ccccc43)oc-2c1`: the growth was -76% (active) in the assay with NCI-H23 lung; -34.4% (active) in the assay on NCI-H226 lung; -99.6% (active) with HOP-62 NSCLC; -66.4% (active) in the assay on NCI-H460 lung; -7.03% (active) with HOP-92 NSCLC; -82.3% (active) with NCI-H522 lung. The growth with A549/ATCC NSCLC is -90.2% (active); with 786-0 renal, -62.7% (active); in the assay on COLO 205 colon, -89.4% (active).

As for `CN(C)CCCOc1ccc(OCCCN(C)C)c2c1C(=O)c1ccccc1C2=O`, the growth was -19.6% (active) in the assay with NCI-H23 lung; -5.49% (active) in the assay with NCI-H226 lung; -1.4% (active) in the assay on HOP-62 NSCLC; 0.0676% (active) in the assay with NCI-H460 lung; -0.93% (active) with HOP-92 NSCLC; -48.5% (active) in the assay on NCI-H522 lung. Besides, the growth was 3.96% (active) in the assay with A549/ATCC NSCLC, 16.6% in the assay with 786-0 renal and -57.9% (active) in the assay on COLO 205 colon.

As to `CN(C)CCOc1cccc(-c2nc3sccn3c2-c2ccnc(S(C)(=O)=O)n2)c1`, the growth in the assay with NCI-H23 lung is 100%; with NCI-H226 lung, 92.3%; in the assay on HOP-62 NSCLC, 79%; in the assay with NCI-H460 lung, 94.9%; in the assay with HOP-92 NSCLC, 53.7%; in the assay with NCI-H522 lung it was 103%. Further, the growth was 97.9% in the assay with A549/ATCC NSCLC, 95.9% with 786-0 renal and 106% with COLO 205 colon.

On to `CC(=O)[C@H]1CC[C@]2(C)[C@@H]1CC[C@@H]1[C@@]3(C)CC(CCC#N)(CCC#N)C(=O)C(C)(C)[C@@H]3CC[C@]12C`, for which the growth with NCI-H23 lung was 86.7%; in the assay on NCI-H226 lung, 94.6%; in the assay with HOP-62 NSCLC it was 99.3%; with NCI-H460 lung it was 101%; with HOP-92 NSCLC, 105%; in the assay with NCI-H522 lung, 94.1%. Also, the growth in the assay with A549/ATCC NSCLC is 103%; with 786-0 renal it was 101%; in the assay on COLO 205 colon it was 106%.

With `COc1ccc(/C=C2\CCCC3=C2NC(N)=NC3c2ccc(OC)c(OC)c2)cc1OC` (stereo unspecified), the growth in the assay with NCI-H23 lung was 49.3%; in the assay on NCI-H226 lung, 34.1%; in the assay with HOP-62 NSCLC, 57%; in the assay with NCI-H460 lung it was 64.6%; in the assay with HOP-92 NSCLC it was 75%; in the assay with NCI-H522 lung, 16.7%. Also, the growth in the assay on A549/ATCC NSCLC was 58.8%; with 786-0 renal, 94.3%; in the assay with COLO 205 colon, 46%.

Regarding `C[C@@H](C[C@H](CCO)c1ccccc1)c1ccc2ccccc2c1`, the growth was -65.1% (active) in the assay with NCI-H23 lung; -65.7% (active) in the assay on NCI-H226 lung; -55% (active) in the assay on HOP-62 NSCLC; -48.5% (active) with NCI-H460 lung; -95.6% (active) in the assay with HOP-92 NSCLC; -53.9% (active) in the assay on NCI-H522 lung. Besides, the results for the growth with A549/ATCC NSCLC, with 786-0 renal and in the assay with COLO 205 colon were -81.4% (active), -90.6% (active) and -86.9% (active), respectively.

In the case of `Nc1ccc(/C=N/Nc2ccnc3c(O)cccc23)c2cccnc12`, the growth is 74.6% in the assay on NCI-H23 lung; 84% in the assay with NCI-H226 lung; 64.4% in the assay with HOP-62 NSCLC; 25.9% in the assay with NCI-H460 lung; 88.1% with HOP-92 NSCLC; 41.3% in the assay with NCI-H522 lung. Besides, the growth in the assay with A549/ATCC NSCLC is 42.6%; in the assay on 786-0 renal, 50.7%; in the assay with COLO 205 colon, 104%.

For the compound `O=C(Nc1ccc(OS(=O)(=O)c2ccccc2)cc1)C1CCCCC1`, the growth in the assay on NCI-H23 lung was 88%; in the assay on NCI-H226 lung, 87%; with HOP-62 NSCLC, 94.5%; in the assay on NCI-H460 lung, 99.8%; in the assay with HOP-92 NSCLC it was 98.5%; in the assay with NCI-H522 lung, 75.4%. Moreover, the growth with A549/ATCC NSCLC was 90.5%; in the assay on 786-0 renal, 89.9%; with COLO 205 colon, 97%.

For `CCCc1cn(CC(=O)Nc2nc3ccccc3s2)nn1`, the growth is 110% in the assay on NCI-H23 lung; 106% with NCI-H226 lung; 102% in the assay with HOP-62 NSCLC; 103% with NCI-H460 lung; 109% with HOP-92 NSCLC; 93.8% in the assay with NCI-H522 lung. Moreover, the results for the growth in the assay on A549/ATCC NSCLC, with 786-0 renal and with COLO 205 colon were 98.4%, 108% and 109%, respectively.

As to `Cc1ccc(C)c(COc2cc(NC(=O)c3ccc4c(c3)OCO4)ccc2N(C)S(C)(=O)=O)c1`, the growth with NCI-H23 lung was 9.96% (active); in the assay with NCI-H226 lung, 37%; with HOP-62 NSCLC, 16.1%; in the assay on NCI-H460 lung, -9.36% (active); in the assay on HOP-92 NSCLC it was 23.1%; with NCI-H522 lung, -15.9% (active). Moreover, the results for the growth in the assay on A549/ATCC NSCLC, in the assay on 786-0 renal and in the assay with COLO 205 colon were 21.9%, 6.5% (active) and -68.3% (active), respectively.

For `O=C(CN(C1CCCCC1)C1CCCCC1)Nc1ccc(S(=O)(=O)c2ccc(NC(=O)CN(C3CCCCC3)C3CCCCC3)cc2)cc1`, the growth was -36.6% (active) with NCI-H23 lung; 0.397% (active) with NCI-H226 lung; -21.4% (active) in the assay with HOP-62 NSCLC; -9.66% (active) in the assay with NCI-H460 lung; -86.7% (active) with HOP-92 NSCLC; -74.4% (active) with NCI-H522 lung. Further, the growth was 2.61% (active) in the assay on A549/ATCC NSCLC, -82.7% (active) in the assay on 786-0 renal and -70.6% (active) in the assay with COLO 205 colon.

With `C=CCSC(CC)(CC)C(=O)NC`, the growth was 99.4% with NCI-H23 lung; 97.8% in the assay with NCI-H226 lung; 102% with HOP-62 NSCLC; 103% in the assay on NCI-H460 lung; 106% in the assay with HOP-92 NSCLC; 86.5% with NCI-H522 lung. Moreover, the results for the growth in the assay on A549/ATCC NSCLC, in the assay with 786-0 renal and with COLO 205 colon were 94.9%, 104% and 120%, respectively.

(Values after PubChem BioAssay (NCI).)
